What was measured:
[1] = biological target: T1, CDK9/cyclin T1 (Homo sapiens) (UniProt O60563+P50750); conditions: at 1 µM
[2] = biological target: T1, CDK9/cyclin T1 (Homo sapiens); conditions: at 10 µM
[3] = biological target: T2, Serine/threonine-protein kinase Chk1 (Homo sapiens) (UniProt O14757); conditions: at 1 µM
T2 sequence (whole entry): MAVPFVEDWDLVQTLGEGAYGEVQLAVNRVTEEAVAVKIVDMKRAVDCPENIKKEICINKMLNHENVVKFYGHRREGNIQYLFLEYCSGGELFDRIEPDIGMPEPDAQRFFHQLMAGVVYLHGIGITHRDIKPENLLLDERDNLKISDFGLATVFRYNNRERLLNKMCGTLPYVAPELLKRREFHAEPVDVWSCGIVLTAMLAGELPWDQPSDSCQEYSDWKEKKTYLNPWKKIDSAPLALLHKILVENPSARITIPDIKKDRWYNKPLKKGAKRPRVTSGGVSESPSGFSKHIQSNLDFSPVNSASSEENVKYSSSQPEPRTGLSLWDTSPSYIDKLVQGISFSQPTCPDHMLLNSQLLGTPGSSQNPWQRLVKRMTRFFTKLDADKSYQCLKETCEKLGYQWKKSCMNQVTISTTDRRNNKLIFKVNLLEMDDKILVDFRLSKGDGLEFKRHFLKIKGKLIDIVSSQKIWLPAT

[4] = biological target: T2, Serine/threonine-protein kinase Chk1 (Homo sapiens); conditions: at 10 µM
[5] = biological target: Serine/threonine-protein kinase Chk2 (Homo sapiens) (UniProt O96017); conditions: at 1 µM
Chain of Serine/threonine-protein kinase Chk2 (Homo sapiens) (O96017 whole entry, canonical isoform): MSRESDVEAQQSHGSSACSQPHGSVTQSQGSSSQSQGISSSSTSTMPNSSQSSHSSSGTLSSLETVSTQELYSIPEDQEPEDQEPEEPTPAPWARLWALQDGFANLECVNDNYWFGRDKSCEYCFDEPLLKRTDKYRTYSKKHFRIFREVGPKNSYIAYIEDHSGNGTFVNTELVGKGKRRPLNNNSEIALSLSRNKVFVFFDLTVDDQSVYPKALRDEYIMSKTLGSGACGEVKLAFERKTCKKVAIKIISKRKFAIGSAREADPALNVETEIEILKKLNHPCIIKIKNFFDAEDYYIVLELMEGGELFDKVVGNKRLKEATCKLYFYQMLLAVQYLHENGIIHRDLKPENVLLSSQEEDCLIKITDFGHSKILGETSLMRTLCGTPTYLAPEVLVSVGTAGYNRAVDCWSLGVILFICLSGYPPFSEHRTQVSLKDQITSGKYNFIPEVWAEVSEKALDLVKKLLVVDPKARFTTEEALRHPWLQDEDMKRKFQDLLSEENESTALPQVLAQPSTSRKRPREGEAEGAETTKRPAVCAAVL

[6] = biological target: Serine/threonine-protein kinase Chk2 (Homo sapiens) (UniProt O96017); conditions: at 10 µM
[7] = biological target: Casein kinase I isoform gamma-1 (Homo sapiens) (UniProt Q9HCP0); conditions: at 1 µM
Chain of Casein kinase I isoform gamma-1 (Homo sapiens) (Q9HCP0 whole entry, looked up, canonical isoform): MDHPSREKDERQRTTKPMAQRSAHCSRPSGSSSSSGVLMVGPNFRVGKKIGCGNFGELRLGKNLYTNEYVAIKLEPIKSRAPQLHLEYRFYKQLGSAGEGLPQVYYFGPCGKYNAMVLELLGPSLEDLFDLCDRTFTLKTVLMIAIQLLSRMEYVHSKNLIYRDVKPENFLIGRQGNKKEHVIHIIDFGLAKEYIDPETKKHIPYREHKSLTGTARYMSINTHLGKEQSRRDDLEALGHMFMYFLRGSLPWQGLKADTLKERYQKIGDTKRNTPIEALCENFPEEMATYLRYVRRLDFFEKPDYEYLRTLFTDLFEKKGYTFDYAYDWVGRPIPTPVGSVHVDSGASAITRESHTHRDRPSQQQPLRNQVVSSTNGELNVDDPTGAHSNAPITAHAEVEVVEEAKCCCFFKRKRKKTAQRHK

[8] = biological target: Casein kinase I isoform gamma-1 (Homo sapiens) (UniProt Q9HCP0); conditions: at 10 µM
[9] = biological target: Casein kinase I isoform delta (Homo sapiens) (UniProt P48730); conditions: at 1 µM
Chain of Casein kinase I isoform delta (Homo sapiens) (P48730 whole entry, looked up, canonical isoform): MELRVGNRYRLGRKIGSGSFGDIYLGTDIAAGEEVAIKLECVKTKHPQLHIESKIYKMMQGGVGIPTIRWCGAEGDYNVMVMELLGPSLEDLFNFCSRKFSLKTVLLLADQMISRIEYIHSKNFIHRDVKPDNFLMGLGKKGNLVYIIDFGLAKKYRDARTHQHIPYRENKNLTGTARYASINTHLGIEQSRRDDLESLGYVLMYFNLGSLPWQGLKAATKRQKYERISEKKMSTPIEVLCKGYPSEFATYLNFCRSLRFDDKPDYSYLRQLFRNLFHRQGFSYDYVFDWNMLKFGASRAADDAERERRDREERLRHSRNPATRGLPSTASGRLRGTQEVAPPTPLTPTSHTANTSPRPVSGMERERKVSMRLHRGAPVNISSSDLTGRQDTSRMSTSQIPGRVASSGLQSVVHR

[10] = biological target: Casein kinase I isoform delta (Homo sapiens) (UniProt P48730); conditions: at 10 µM

SMILES | residual activity [1] [%] | residual activity [2] [%] | residual activity [3] [%] | residual activity [4] [%] | residual activity [5] [%] | residual activity [6] [%] | residual activity [7] [%] | residual activity [8] [%] | residual activity [9] [%] | residual activity [10] [%]
CCN(CC)CCNC(=O)c1c(C)[nH]c(/C=C2\C(=O)Nc3ccc(Cl)cc32)c1C | 48 | 13 | 24 | 3 | 6 | 1 | 64 | 14 | 23 | 5
NCCNc1ncc(C(N)=O)c(Nc2cccc(C(F)(F)F)c2)n1 | 73 | 21 | 66 | 27 | 15 | 2 |  |  | 79 | 58
COc1ccc2c(c1)c(C1=C(c3c[nH]c4ccccc34)C(=O)NC1=O)cn2CCCN(C)C | 29 | 4 | 67 | 41 | 34 | 9 |  | 96 | 79 | 76
O=c1cc(N2CCOCC2)oc2c1ccc1ccccc12 | 95 | 70 | 90 | 93 | 111 | 93 | 100 | 94 | 98 | 86
O=C(c1cc2cc(O)ccc2[nH]1)c1cc2cc(O)ccc2[nH]1 | 26 | 4 | 76 | 47 | 60 | 22 | 50 | 10 | 74 | 37
Cn1sc(=O)n(Cc2ccccc2)c1=O | 93 | 79 | 88 | 90 | 71 | 67 | 96 | 89 | 81 | 84
O=C(O)/C=C/c1cc(Br)c(Br)c(Br)c1Br | 69 | 13 | 107 | 97 | 59 | 33 | 103 | 76 | 56 | 12
CC(C)c1nn(-c2c(Cl)cccc2Cl)c2nc(Cc3ccc(OCCO)cc3)[nH]c(=O)c12 | 2 | 0 | 93 | 95 | 91 | 80 | 74 | 89 | 79 | 53
O=c1cc(N2CCNCC2)oc2c(-c3ccccc3)cccc12 | 79 | 42 | 83 | 85 | 90 | 91 | 97 | 97 | 88 | 85
O=C1Nc2ccc(Cl)cc2/C1=C/c1cc(Cl)c(O)c(Cl)c1 | 90 | 69 | 75 | 64 | 76 | 25 | 89 | 75 | 77 | 35
CC(C)(C)n1nc(Cc2cccc3ccccc23)c2c(N)ncnc21 | 101 | 65 | 86 | 102 | 96 | 48 |  |  | 40 | 3
Cc1cc(C)c(/C=C2\C(=O)Nc3ccccc32)[nH]1 | 100 | 78 | 72 | 38 | 18 | 3 |  |  | 13 | 2
CCCCc1c(-c2ccc(O)cc2)[nH]c2nccnc12 | 7 | 7 | 91 | 100 | 31 | 10 | 75 | 61 | 81 | 52
O=S(=O)(NCCNC/C=C/c1ccc(Br)cc1)c1cccc2cnccc12 | 72 | 41 | 81 | 44 | 81 | 27 |  |  |  | 
Nc1ncnc2c1cnn2-c1ccccc1 | 102 | 73 | 91 | 83 | 92 |  | 98 | 99 | 85 | 36
CCCC(=O)Oc1ccc2[nH]c(C(=O)c3cc4ccccc4[nH]3)cc2c1 | 108 | 88 | 79 | 89 | 93 | 97 | 90 | 92 | 87 | 101
COc1cc2nccc(Oc3ccc(NC(=S)NC(=O)c4ccccc4C)cc3)c2cc1OC | 92 | 89 | 83 |  | 48 | 23 | 91 | 63 | 85 | 62
O=C1NC(=O)c2c1c1c3ccccc3[nH]c1n1cncc21 | 70 | 59 | 18 | 14 | 23 | 8 | 58 | 40 | 15 | 9
NC(=O)Nc1sc(-c2ccc(F)cc2)cc1C(N)=O | 89 | 42 | 37 | 7 | 34 | 4 | 104 | 71 | 71 | 31
O=C(c1ccccc1)c1ccc(N2CCOCC2)cc1O | 89 | 47 | 86 | 90 | 86 |  | 86 | 100 | 88 | 92
O=C1NC(=O)C(c2cn(CCCn3ccnc3)c3ccccc23)=C1Nc1ccccc1 | 14 | 3 | 75 | 37 |  |  |  |  |  | 75

SMILES | residual activity [1] [%] | residual activity [2] [%] | residual activity [3] [%] | residual activity [4] [%] | residual activity [5] [%] | residual activity [6] [%] | residual activity [7] [%] | residual activity [8] [%] | residual activity [9] [%] | residual activity [10] [%]
Nc1ncnc2c1c(-c1ccc(Oc3ccccc3)cc1)cn2C1CCCC1 | 99 | 96 | 83 | 113 | 79 | 24 | 88 | 73 | 56 | 8
O=C1Cc2c([nH]c3ccc([N+](=O)[O-])cc23)-c2ccccc2N1 | 1 | 2 | 39 |  | 3 | 1 |  |  |  | 
CN(C)S(=O)(=O)c1ccc2c(c1)/C(=C/c1cc3c([nH]1)CCCC3)C(=O)N2 | 92 | 93 | 77 | 73 | 35 |  |  |  | 92 | 71
O=C(Nc1nc2ccccc2n1CCN1CCOCC1)c1cccc([N+](=O)[O-])c1 | 41 | 58 | 85 |  | 79 | 67 | 58 | 67 | 64 | 62
Nc1nc(Nc2ccc(S(N)(=O)=O)cc2)nn1C(=O)c1c(F)cccc1F | 0 | 0 | 82 | 31 | 52 | 11 |  |  | 100 | 
COc1cc2c(cc1OC)-c1n[nH]c(Nc3cccc(F)c3)c1C2 | 99 | 50 | 72 | 75 | 82 | 70 |  | 73 | 76 | 39
O=C1C(Cl)=C(N2C(=O)CCC2=O)C(=O)c2ccccc21 | 86 | 87 | 94 | 87 | 88 | 84 |  |  | 91 | 85
N#C/C(=C1/Nc2ccccc2S1)c1ccnc(NCCc2cccnc2)n1 | 8 | 3 | 97 | 84 | 80 | 48 | 77 | 29 | 52 | 8
Nc1n[nH]c2nc3ccccc3nc12 | 59 | 36 | 90 | 79 | 82 | 61 | 79 | 69 | 75 | 34
CCOC(=O)c1c(C)[nH]c(/C=C2\C(=O)Nc3ccccc32)c1C |  |  | 90 | 92 | 45 | 34 | 88 | 81 | 77 | 62
c1ccc(-c2cnc(Nc3ccc(OCCN4CCCC4)cc3)s2)cc1 | 26 | 4 |  |  |  |  |  |  | 81 | 54
Nc1ncnc2[nH]nc(Nc3ccc(F)cc3)c12 | 80 | 36 |  | 60 | 73 | 59 |  | 66 | 42 | 7
COc1ccc(CNC(=O)Nc2ncc([N+](=O)[O-])s2)cc1 |  | 5 |  |  |  | 77 |  |  |  | 
O=c1c(-c2ccc(F)cc2)c(-c2ccncc2)[nH]n1-c1ccc(Cl)cc1 | 100 | 100 |  |  | 43 | 33 |  | 62 | 44 | 5
O=C1NC(=O)C(c2c[nH]c3ccccc23)=C1c1c[nH]c2ccccc12 | 36 | 5 |  | 53 | 73 | 25 |  |  |  | 56
COc1cc2ncnc(Nc3cccc(Cl)c3)c2cc1OC |  | 71 |  | 89 | 79 | 42 | 100 | 81 | 87 | 62
CC(C)(C)c1nc2c3ccc(F)cc3c3c(=O)[nH]ccc3c2[nH]1 |  |  | 37 | 24 | 2 | 1 |  |  |  | 
Cn1c2ccccc2c2c3c(c4c5ccccc5n(CCC#N)c4c21)CNC3=O |  | 36 | 2 | 0 | 25 | 15 |  |  | 70 | 48
N#C/C(=C\c1ccc(O)c(O)c1)C(=O)NCc1ccccc1 |  |  |  |  | 89 | 73 |  |  | 80 | 87
O=C(CCCc1ccc(-c2ccccc2F)cc1)Nc1ccc(O)cc1 | 104 |  | 93 | 108 | 91 | 72 | 107 | 102 | 98 | 92
COc1cc2nccc(Oc3ccc(NC(=O)Nc4cc(C)on4)c(Cl)c3)c2cc1OC |  | 72 |  |  | 79 | 30 |  |  |  | 

SMILES | residual activity [1] [%] | residual activity [2] [%] | residual activity [3] [%] | residual activity [4] [%] | residual activity [5] [%] | residual activity [6] [%] | residual activity [7] [%] | residual activity [8] [%] | residual activity [9] [%] | residual activity [10] [%]
NC(=O)c1cccc(-c2cc(Nc3ccc(OC(F)(F)F)cc3)ncn2)c1 |  | 69 | 99 | 96 | 95 | 87 | 94 | 63 | 90 | 74
Fc1ccc(-c2nc3n(c2-c2ccncc2)CCS3)cc1 |  |  |  |  | 92 | 88 | 86 | 28 | 3 | 1
O=C1NC(=O)C(c2cn(CCCO)c3ncccc23)=C1c1cnccn1 | 89 | 82 |  |  | 88 | 79 | 93 | 90 | 79 | 79
COc1ccc(-c2cnc3c(-c4ccsc4)cnn3c2)cc1 |  |  | 87 | 95 |  |  | 98 | 92 |  | 
O=C(NC(NC(=S)Nc1ccc(F)c([N+](=O)[O-])c1)C(Cl)(Cl)Cl)C(c1ccccc1)c1ccccc1 (configuration not stated) | 101 | 95 |  |  |  | 82 | 94 | 55 | 45 | 64
O=S(=O)(c1cccc2cnccc12)N1CCCNCC1 | 81 | 29 |  |  |  | 54 | 124 | 100 |  | 
N#Cc1c(NC(=O)c2cccc3ccccc23)sc2c1CCCC2 | 99 | 100 |  |  |  | 76 |  |  | 83 | 77
CC(C)[C@H](CO)Nc1nc(Nc2cc(N)cc(Cl)c2)c2ncn(C(C)C)c2n1 |  |  |  |  | 67 | 30 |  |  | 74 | 26
NC(=O)c1ccc(-c2nc(-c3ccc4c(c3)OCCO4)c(-c3ccccn3)[nH]2)cc1 |  |  |  |  | 92 | 81 | 82 | 83 | 17 | 2
O=C1Cc2c([nH]c3ccc(Br)cc23)-c2ccccc2N1 |  |  | 77 | 53 |  |  |  | 71 | 80 | 68
CC(C)N(CCC(=O)c1ccc2ccccc2c1)Cc1ccccc1 |  |  |  |  | 100 | 72 | 82 |  |  | 
CSc1nc(-c2ccc(F)cc2)c(-c2ccnc(NC(C)c3ccccc3)c2)[nH]1 (configuration not stated) | 96 |  | 95 | 78 | 5 | 3 | 62 | 11 | 35 | 9
CCN1/C(=C/C(C)=O)Sc2ccc(OC)cc21 |  |  |  |  |  |  | 69 | 21 | 29 | 4
CCCCc1c(-c2ccc(OC)cc2)[nH]c2nccnc12 | 10 | 17 |  |  | 44 | 11 | 79 | 77 | 85 | 73
COc1ccc(Cl)cc1NC(=O)Nc1cc(C)nc2ccccc12 |  |  | 86 | 81 | 85 |  | 94 | 100 |  | 
Nc1nccc(-c2c(-c3ccc(F)cc3)ncn2C2CCNCC2)n1 |  |  |  |  |  |  | 72 | 21 |  | 
O=C1Nc2ccccc2/C1=C\c1c(Cl)[nH]c2ccccc12 | 80 | 34 |  |  | 75 | 41 |  |  | 85 | 51
CN([C@@H](Cc1ccc(OS(=O)(=O)c2cccc3cnccc23)cc1)C(=O)N1CCN(c2ccccc2)CC1)S(=O)(=O)c1cccc2cnccc12 |  |  |  |  |  | 79 |  | 73 |  | 
Oc1cccc(-c2nc(N3CCOCC3)c3oc4ncccc4c3n2)c1 |  |  | 93 | 100 | 100 | 68 | 90 | 98 | 83 | 72

— ChEMBL document CHEMBL2218924, “A broad activity screen in support of a chemogenomic map for kinase signalling research and drug discovery” (Biochem J, 2013)
